# Data as given in PubChem BioAssay (NCATS).
# Results filed as inconclusive are left out. A call without a number means that no potency is given here. The source made the active and inactive calls. The call rests on the fitted dose curve; in most records, active means well fitted curve in the direction sought with a large enough effect; inconclusive means small, poorly fitted or top-dose-only effect, or another doubt; inactive means no such curve, though single readings can be large; an effect the other way counts as inactive or inconclusive.
# Target: Voltage-gated inwardly rectifying potassium channel KCNH2 (Homo sapiens) (UniProt Q12809)
# Sequence (Q12809 whole entry, looked up): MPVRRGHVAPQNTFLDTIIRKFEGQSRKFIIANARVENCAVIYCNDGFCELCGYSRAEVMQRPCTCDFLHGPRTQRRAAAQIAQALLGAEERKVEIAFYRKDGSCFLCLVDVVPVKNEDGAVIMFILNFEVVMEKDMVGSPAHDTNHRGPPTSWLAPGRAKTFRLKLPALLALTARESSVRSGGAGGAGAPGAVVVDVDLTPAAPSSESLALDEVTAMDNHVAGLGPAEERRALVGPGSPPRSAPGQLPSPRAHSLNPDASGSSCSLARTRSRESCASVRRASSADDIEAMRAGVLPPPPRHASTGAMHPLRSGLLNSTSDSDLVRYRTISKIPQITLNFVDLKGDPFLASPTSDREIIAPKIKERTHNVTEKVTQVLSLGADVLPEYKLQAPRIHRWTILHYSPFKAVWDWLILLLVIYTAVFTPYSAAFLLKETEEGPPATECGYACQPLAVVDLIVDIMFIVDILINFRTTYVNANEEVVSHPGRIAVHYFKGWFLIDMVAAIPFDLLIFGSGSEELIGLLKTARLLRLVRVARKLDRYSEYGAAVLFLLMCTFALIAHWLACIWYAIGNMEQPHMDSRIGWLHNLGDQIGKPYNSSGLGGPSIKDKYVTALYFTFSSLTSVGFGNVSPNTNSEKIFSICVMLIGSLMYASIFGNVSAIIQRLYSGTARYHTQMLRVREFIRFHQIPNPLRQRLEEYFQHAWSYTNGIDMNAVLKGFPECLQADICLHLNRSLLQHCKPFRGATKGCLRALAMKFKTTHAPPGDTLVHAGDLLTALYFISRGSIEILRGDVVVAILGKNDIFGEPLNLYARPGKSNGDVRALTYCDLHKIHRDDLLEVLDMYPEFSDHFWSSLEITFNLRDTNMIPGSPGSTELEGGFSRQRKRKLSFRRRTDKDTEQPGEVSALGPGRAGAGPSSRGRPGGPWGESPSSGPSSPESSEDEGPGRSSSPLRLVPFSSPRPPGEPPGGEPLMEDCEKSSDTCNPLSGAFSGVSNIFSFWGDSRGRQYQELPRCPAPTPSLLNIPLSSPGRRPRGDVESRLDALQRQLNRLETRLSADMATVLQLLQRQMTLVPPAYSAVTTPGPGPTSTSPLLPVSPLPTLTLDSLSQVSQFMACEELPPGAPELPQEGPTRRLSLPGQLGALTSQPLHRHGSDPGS
# Test: qHTS Assay for Small Molecule Inhibitors of the Human hERG Channel Activity (AID 588834);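 further: lower thallium flux fluorescence means stronger hERG block; nearly all actives have a fitted effect of over 50% in size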; further: potency means the concentration at half of the fitted maximal effect
# Conditions: U2OS BacMam hERG, FluxOR thallium flux fluorescence; series mostly up to 46.1 µM
# Summary of the method: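 U2OS cells transduced with hERG via BacMam (MOI ~100), plated 2000/well, loaded with FluxOR thallium dye, compound ~10 min, then stimulation buffer; fluorescence decrease read kinetically; AC50 from Hill fits.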
row,SMILES,Potency
1,C[C@@H]1CN(c2c(F)c(N)c3c(=O)c(C(=O)O)cn(C4CC4)c3c2F)C[C@H](C)N1,inactive
2,Cn1c(=O)c2c(ncn2CC(O)CO)n(C)c1=O (stereo not given),inactive
3,CCN[C@H]1C[C@H](C)S(=O)(=O)c2sc(S(N)(=O)=O)cc21,inactive
4,COc1cc(NS(=O)(=O)c2ccc(N)cc2)nc(OC)n1,inactive
5,O=C(O)C1CCCN(CCC=C(c2ccccc2)c2ccccc2)C1 (stereo not given),11.2 µM (active)
6,COc1nc(N)nc2c1ncn2[C@@H]1O[C@H](CO)[C@@H](O)[C@@H]1O,inactive
7,CN(C)CCc1c[nH]c2ccc(C[C@H]3COC(=O)N3)cc12,inactive
8,NC(=O)N1c2ccccc2CC(=O)c2ccccc21,inactive
9,O=S(=O)(c1cccc2cnccc12)N1CCCNCC1,inactive
10,CO[C@@]12[C@H](COC(N)=O)C3=C(C(=O)C(C)=C(N)C3=O)N1C[C@@H]1N[C@@H]12,inactive
11,CCn1cc(C(=O)O)c(=O)c2cc(F)c(N3CCNCC3)cc21,inactive
12,COc1ccc(-c2ccc3cc(C(=O)O)ccc3c2)cc1C12CC3CC(CC(C3)C1)C2,inactive
13,CN1CCN(c2c(F)cc3c(=O)c(C(=O)O)cn(CCF)c3c2F)CC1,inactive
14,CC(C)(C)NC(=O)[C@H]1CC[C@H]2[C@@H]3CC[C@H]4NC(=O)C=C[C@]4(C)[C@H]3CC[C@]12C,inactive

# Target: Luciferin 4-monooxygenase (Photinus pyralis) (UniProt P08659)
# Sequence (P08659 whole entry, looked up): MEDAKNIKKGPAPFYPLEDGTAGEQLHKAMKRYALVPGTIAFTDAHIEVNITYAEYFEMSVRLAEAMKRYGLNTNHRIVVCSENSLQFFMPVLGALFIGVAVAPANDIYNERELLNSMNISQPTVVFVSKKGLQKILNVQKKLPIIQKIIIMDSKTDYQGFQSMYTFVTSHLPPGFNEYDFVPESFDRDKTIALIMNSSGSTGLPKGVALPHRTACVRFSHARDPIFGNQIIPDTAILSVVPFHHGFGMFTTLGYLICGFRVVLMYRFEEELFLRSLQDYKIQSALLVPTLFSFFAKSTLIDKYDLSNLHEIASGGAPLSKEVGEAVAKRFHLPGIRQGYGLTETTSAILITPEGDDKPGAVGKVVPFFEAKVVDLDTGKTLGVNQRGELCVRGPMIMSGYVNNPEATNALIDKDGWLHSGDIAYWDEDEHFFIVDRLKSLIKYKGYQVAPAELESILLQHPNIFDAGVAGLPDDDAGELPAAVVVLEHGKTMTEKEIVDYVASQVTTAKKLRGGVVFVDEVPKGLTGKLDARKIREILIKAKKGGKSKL
# Test: Biochemical firefly luciferase enzyme assay for NPC (AID 624030);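 further: purified P. pyralis luciferase at 10 nM with luciferin and ATP substrate; nearly all actives have a fitted effect of over 70% in size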
# Conditions: purified P. pyralis luciferase, luminescence, 5 min; series mostly up to 58.6 µM
# Summary of the method: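 Counter-screen for direct inhibition of the luciferase enzyme by approved-drug library compounds, run at 10 nM enzyme in 50 mM Tris acetate (final). Luminescence was read within 5 min of enzyme-buffer addition and normalized to PTC124 versus DMSO (0%).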
row,SMILES,Potency
1,COC(=O)Nc1nc2ccc(Sc3ccccc3)cc2[nH]1,inactive
2,CCc1c2c(nc3ccc(OC(=O)N4CCC(N5CCCCC5)CC4)cc13)-c1cc3c(c(=O)n1C2)COC(=O)[C@]3(O)CC,inactive
3,Cn1nnc2c(C(N)=O)ncn2c1=O,inactive
4,CC(C)Cn1cnc2c(N)nc3ccccc3c21,inactive
5,CCCN[C@H]1CCc2nc(N)sc2C1,inactive
6,O=C(O)c1cccnc1,inactive
7,CCOC(=O)c1ccc(OC(=O)CCCCCN=C(N)N)cc1,inactive
8,CC(N)C12CC3CC(CC(C3)C1)C2 (stereo not given),inactive
9,NC(=O)c1cccnc1,inactive
10,CCN(C)C(=O)Oc1cccc([C@H](C)N(C)C)c1,inactive
11,CC(C)(C#N)c1cc(Cn2cncn2)cc(C(C)(C)C#N)c1,inactive
12,CCOC(=O)c1ccc(C#Cc2ccc3c(c2)C(C)(C)CCS3)nc1,inactive
13,CCCCOc1ccc(CC(=O)NO)cc1,inactive
14,Clc1ccccc1CN1CCc2sccc2C1,inactive
15,COc1cc(NS(=O)(=O)c2ccc(N)cc2)nc(OC)n1,inactive
16,COc1nc(N)nc2c1ncn2[C@@H]1O[C@H](CO)[C@@H](O)[C@@H]1O,inactive
17,NC(=O)N1c2ccccc2CC(=O)c2ccccc21,inactive
18,O=S(=O)(c1cccc2cnccc12)N1CCCNCC1,inactive
19,CCn1cc(C(=O)O)c(=O)c2cc(F)c(N3CCNCC3)cc21,inactive
20,COc1ccc(-c2ccc3cc(C(=O)O)ccc3c2)cc1C12CC3CC(CC(C3)C1)C2,inactive
21,CN1CCN(c2c(F)cc3c(=O)c(C(=O)O)cn(CCF)c3c2F)CC1,inactive

# System: not listed separately
# Test: S16 Schwann cell viability assay (CellTiter-Glo assay) (AID 624031);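 further: cellular ATP luminescence as a viability measure; nearly all actives have a fitted effect of over 70% in size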
# Conditions: S16 rat Schwann cells viability, 24 h; series mostly up to 57.5 µM
# Summary of the method: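 This viability control uses native rat S16 Schwann cells grown in DMEM plus 10% FBS. After a 24 h compound treatment at 37 °C, CellTiter-Glo luminescence reports ATP content, scaled against DMSO-treated and cell-free wells.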
row,SMILES,Potency
1,COC(=O)Nc1nc2ccc(Sc3ccccc3)cc2[nH]1,inactive
2,CCc1c2c(nc3ccc(OC(=O)N4CCC(N5CCCCC5)CC4)cc13)-c1cc3c(c(=O)n1C2)COC(=O)[C@]3(O)CC,inactive
3,Cn1nnc2c(C(N)=O)ncn2c1=O,inactive
4,CC(C)Cn1cnc2c(N)nc3ccccc3c21,inactive
5,CCCN[C@H]1CCc2nc(N)sc2C1,inactive
6,O=C(O)c1cccnc1,inactive
7,CCOC(=O)c1ccc(OC(=O)CCCCCN=C(N)N)cc1,inactive
8,CC(N)C12CC3CC(CC(C3)C1)C2 (stereo not given),inactive
9,NC(=O)c1cccnc1,inactive
10,CCN(C)C(=O)Oc1cccc([C@H](C)N(C)C)c1,inactive
11,CC(C)(C#N)c1cc(Cn2cncn2)cc(C(C)(C)C#N)c1,inactive
12,CCOC(=O)c1ccc(C#Cc2ccc3c(c2)C(C)(C)CCS3)nc1,inactive
13,CCCCOc1ccc(CC(=O)NO)cc1,inactive
14,Clc1ccccc1CN1CCc2sccc2C1,inactive
15,COc1cc(NS(=O)(=O)c2ccc(N)cc2)nc(OC)n1,inactive
16,COc1nc(N)nc2c1ncn2[C@@H]1O[C@H](CO)[C@@H](O)[C@@H]1O,inactive
17,NC(=O)N1c2ccccc2CC(=O)c2ccccc21,inactive
18,O=S(=O)(c1cccc2cnccc12)N1CCCNCC1,inactive
19,CCn1cc(C(=O)O)c(=O)c2cc(F)c(N3CCNCC3)cc21,inactive
20,COc1ccc(-c2ccc3cc(C(=O)O)ccc3c2)cc1C12CC3CC(CC(C3)C1)C2,inactive
21,CN1CCN(c2c(F)cc3c(=O)c(C(=O)O)cn(CCF)c3c2F)CC1,inactive

# System: not listed separately
# Test: S16 Schwann cell PMP22 intronic element firefly luciferase assay (AID 624032); further: nearly all actives have a fitted effect of over 30% in size; further: potency means the concentration at half of the fitted maximal effect
# Conditions: S16 rat Schwann cells, PMP22 element FLuc, 24 h; series mostly up to 57.5 µM
# Summary of the method: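 Rat S16 Schwann cells stably carrying a PMP22 intronic element-driven Fluc reporter were seeded overnight, then exposed to compounds for 24 h at 37 °C. Luminescence was normalized to PTC124 (positive control) and DMSO (0% activity).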
row,SMILES,Potency
1,COC(=O)Nc1nc2ccc(Sc3ccccc3)cc2[nH]1,inactive
2,Cn1nnc2c(C(N)=O)ncn2c1=O,inactive
3,O=C(O)c1cccnc1,inactive
4,CCOC(=O)c1ccc(OC(=O)CCCCCN=C(N)N)cc1,inactive
5,CC(N)C12CC3CC(CC(C3)C1)C2 (stereo not given),inactive
6,NC(=O)c1cccnc1,inactive
7,CCN(C)C(=O)Oc1cccc([C@H](C)N(C)C)c1,inactive
8,CC(C)(C#N)c1cc(Cn2cncn2)cc(C(C)(C)C#N)c1,inactive
9,Clc1ccccc1CN1CCc2sccc2C1,inactive
10,COc1cc(NS(=O)(=O)c2ccc(N)cc2)nc(OC)n1,inactive
11,COc1nc(N)nc2c1ncn2[C@@H]1O[C@H](CO)[C@@H](O)[C@@H]1O,2.03 µM (active)
12,O=S(=O)(c1cccc2cnccc12)N1CCCNCC1,inactive
13,CCn1cc(C(=O)O)c(=O)c2cc(F)c(N3CCNCC3)cc21,inactive
14,CN1CCN(c2c(F)cc3c(=O)c(C(=O)O)cn(CCF)c3c2F)CC1,inactive
